Records with an inconclusive call do not appear. Active and inactive are the calls of the source. Unless noted, cut-off not given; nearly all actives show AC50 up to about 26 µM.
Key:
[1] = growth inhibition of DIPG glioma cells, dose response, cell-based, SU-DIPG-XVII, MIPE5.0, CellTiter-Glo, qHTS (AID 1347060); details: SU-DIPG-XVII viability, CellTiter-Glo ATP luminescence;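 on AC50: cells exposed to compound for 48 hours before viability readout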
[2] = growth inhibition of DIPG glioma cells, dose response, cell-based, SU-DIPG-XIII, MIPE5.0, CellTiter-Glo, qHTS (AID 1347064; cut-off not given, nearly all actives have AC50 up to about 23 µM;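 on AC50: cells exposed to compound for 48 hours before the viability read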); details: SU-DIPG-XIII viability, CellTiter-Glo ATP luminescence
[3] = viability loss in pontine glioma line – cell-based, SU-DIPG-XXV, MIPE5.0, CellTiter-Glo, qHTS, dose response (AID 1347065); details: CellTiter-Glo ATP luminescence;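 further: cells exposed to compound for 48 hours before ATP readout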
[4] = SU-DIPG-XXV glioma cell viability, MIPE5.0 library, qHTS (AID 1347068; cut-off not given, nearly all actives have IC50 up to about 30 µM;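 on IC50: cells exposed to compound for 48 hours before viability readout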)
[5] = JHH-DIPG-1 glioma cell viability, MIPE5.0 library, CellTiter-Glo luminescence, qHTS (AID 1347067); details: JHH-DIPG-1 glioma viability, CellTiter-Glo ATP luminescence;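 further: cells exposed to compound for 48 hours before readout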
[6] = sensitizers of A549 cells to miR-34 induction, primary screen, imaging, A549 dox-inducible miR-34, nuclei and caspase counts (AID 1347080;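 active means compounds whose cell count with miR-34 switched on is under 0.7 times the count with it off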); details: A549 miR-34 inducible, Hoechst nuclei count, 48 h
[7] = survival rescue of mitochondrial mutant cells in low glucose, primary screen, MELAS cybrids, Rieske KO mouse fibroblasts, CellTiter-Glo (AID 1508586;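 active means mean z-score across replicates of 1.96 or higher in either the MELAS or the Rieske mutant cell line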;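 further: z relative to plate mean and SD of compound and empty wells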)
[8] = ovarian cancer cell viability with rucaparib, profiling panel, oncology-focused library, rucaparib conditional (AID 1508598;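 active means normalized viability below 100% at a tested concentration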); details: patient-derived ovarian cancer cells, CellTiter-Glo viability, 144 h, stronger effect = lower value
[9] = stronger effect = lower value, cell number ratio, induced over uninduced
[10] = measured here: relative caspase fold change +Dox/-Dox
[11] = measured here: total cells with miR-34 induction, stronger effect = lower value
[12] = measured here: total cells without miR-34 induction
[13] = MELAS cybrid survival, CellTiter-Glo 48 h, stronger effect = higher value
[14] = Rieske KO mouse fibroblast survival, CellTiter-Glo 72 h

COc1ccc([C@@H](O)[C@@H](C)Oc2ccc([C@H]3O[C@H](c4ccc(O[C@H](C)[C@H](O)c5ccc(OC)c(OC)c5)c(OC)c4)[C@H](C)[C@H]3C)cc2OC)cc1OC
active: AC50 [1] 20.9 µM | AC50 [2] 5.9 µM | AC50 [3] 10.5 µM | IC50 [4] 11.8 µM

COc1cc(/C=C(\C#N)C(=O)Nc2nnc(C(F)(F)F)s2)ccc1OCc1ccc(C(F)(F)F)cc1C(F)(F)F
1620: cell count [6, 11]
active: AC50 [1] 5.25 µM | AC50 [2] 4.17 µM | AC50 [3] 3.72 µM | AC50 [5] 14.8 µM
0.417: fold change [6, 10]
inactive: fold change [6, 9] 0.986
1640: cell count [6, 12]

COc1cc2c(cc1OC(C)C)[C@H](c1ccc(Cl)cc1)N(c1ccc(N(C)CC3CCC(N4CCN(C)C(=O)C4)CC3)cc1)C(=O)C2 (stereo not given in full)
active: AC50 [1] 26.3 µM | AC50 [2] 20.9 µM | AC50 [3] 26.3 µM | IC50 [4] 29.5 µM

CC(=O)N1CCC(Nc2cc(C(=O)NC[C@H](O)CN3CCc4ccccc4C3)ncn2)CC1
inactive: outcome [1] | outcome [2] | outcome [3] | outcome [4]

Cc1c(NC(=O)OCC2COCCN2)cn2ncnc(Nc3ccc4c(cnn4Cc4cccc(F)c4)c3)c12 (stereo not given)
active: AC50 [1] 18.6 µM | AC50 [2] 23.5 µM | AC50 [3] 23.5 µM | AC50 [5] 20.9 µM
0.875: fold change [6, 10]
4340: cell count [6, 12]
4510: cell count [6, 11]
inactive: fold change [6, 9] 1.04 | z-score [7, 13] -0.264
0.355: z-score [7, 14]

Cn1ncc(Cl)c1-c1cc(C(=O)N[C@H](CN)Cc2cccc(F)c2)sc1Cl
inactive: outcome [4]
active: AC50 [1] 5.9 µM | AC50 [2] 2.95 µM | AC50 [3] 3.72 µM

N#CCC1(n2cc(-c3ncnc4[nH]ccc34)cn2)CN(C2CCN(C(=O)c3ccnc(C(F)(F)F)c3F)CC2)C1
inactive: outcome [1] | outcome [2] | outcome [3] | outcome [4]

Cc1ccc(-c2nc(N)nc3c2nnn3Cc2cccc(CO[C@H]3CCOC3)n2)o1
inactive: outcome [1] | outcome [2] | outcome [3] | outcome [4]

Cc1[nH]c2ccc(F)cc2c1-c1nc2c3cccnc3c3ncccc3c2[nH]1
active: AC50 [1] 6.79 µM | AC50 [2] 1.35 µM | AC50 [3] 1.91 µM | IC50 [4] 2.7 µM

CC(C)Oc1ccc(-c2nn([C@@H](C)c3oc4ccc(F)cc4c(=O)c3-c3cccc(F)c3)c3ncnc(N)c23)cc1F
inactive: outcome [1] | outcome [2] | outcome [3] | outcome [4]

Cc1ccc(-n2nc(C(C)(C)C)cc2NC(=O)NCc2cc(F)ccc2Oc2ccc3c(cnn3CCO)c2)cc1
active: AC50 [1] 10.5 µM | AC50 [2] 6.61 µM | AC50 [3] 5.25 µM | IC50 [4] 18.6 µM

Cc1ncc(Cl)cc1NCc1ccc(C(=O)NC(CC2CCCC2)C(=O)NC2CC2)s1 (stereo not given)
inactive: outcome [1] | outcome [2] | outcome [3] | outcome [4]

C[C@@H](c1ccc2nccn2c1)n1nnc2ncc(-c3cnn(C)c3)nc21
inactive: outcome [1] | outcome [2] | outcome [3] | outcome [4]

C[C@H]1COCCN1c1cc(C2(S(=O)(=O)C3CC3)CC2)nc(-c2ccc(NC(=S)NCCO)cc2)n1
active: AC50 [1] 0.295 µM | AC50 [2] 0.332 µM | AC50 [3] 0.0263 µM | IC50 [4] 4.68 µM

Cc1ccc(Sc2ccccc2N2CCNCC2)c(C)c1
inactive: fold change [6, 9] 0.93 | z-score [7, 13] -0.442
5160: cell count [6, 12]
active: AC50 [1] 11.8 µM | AC50 [2] 16.6 µM | AC50 [3] 10.5 µM | AC50 [5] 9.34 µM
4800: cell count [6, 11]
0.501: fold change [6, 10]
-1.42: z-score [7, 14]

Cc1nc(-c2cn3c(n2)-c2ccc(-c4cnn(C(C)(C)C(N)=O)c4)cc2OCC3)n(C(C)C)n1
active: AC50 [1] 0.525 µM | AC50 [2] 0.295 µM | AC50 [3] 0.105 µM | IC50 [4] 1.66 µM

Cc1nc2c(-c3cnc(N)nc3)nc(N3CCOCC3)nc2n1C(C)C
active: AC50 [1] 0.742 µM | AC50 [2] 1.05 µM | AC50 [3] 0.332 µM | AC50 [5] 0.742 µM | z-score [7, 13] 5.52 | viability ([8]; at 0.00122 µM, OCI-P5x cells, with rucaparib 20 µM, 100% = cells with rucaparib alone) 95.6% | viability ([8]; at 0.00488 µM, OCI-P5x cells, with rucaparib 20 µM, 100% = cells with rucaparib alone) 92.3% | viability ([8]; at 0.0195 µM, OCI-P5x cells, with rucaparib 20 µM, 100% = cells with rucaparib alone) 90.3% | viability ([8]; at 0.0781 µM, OCI-C5x cells, with rucaparib 10 µM, 100% = cells with rucaparib alone) 98.8% | viability ([8]; at 0.0781 µM, OCI-P5x cells, with rucaparib 20 µM, 100% = cells with rucaparib alone) 77.8% | viability ([8]; at 0.0781 µM, OCI-P5x cells, without rucaparib) 97.3% | viability ([8]; at 0.313 µM, OCI-P5x cells, with rucaparib 20 µM, 100% = cells with rucaparib alone) 68.3% | viability ([8]; at 0.313 µM, OCI-P5x cells, without rucaparib) 76.9% | viability ([8]; at 1.25 µM, OCI-C5x cells, with rucaparib 10 µM, 100% = cells with rucaparib alone) 69.8% | viability ([8]; at 1.25 µM, OCI-C5x cells, without rucaparib) 54.3% | viability ([8]; at 1.25 µM, OCI-P5x cells, with rucaparib 20 µM, 100% = cells with rucaparib alone) 37.6% | viability ([8]; at 1.25 µM, OCI-P5x cells, without rucaparib) 34.8% | viability ([8]; at 5 µM, OCI-C5x cells, with rucaparib 10 µM, 100% = cells with rucaparib alone) 34.3% | viability ([8]; at 5 µM, OCI-C5x cells, without rucaparib) 32.9% | viability ([8]; at 5 µM, OCI-P5x cells, with rucaparib 20 µM, 100% = cells with rucaparib alone) 13.7% | viability ([8]; at 5 µM, OCI-P5x cells, without rucaparib) 14.6%
inactive: fold change [6, 9] 0.815 | viability ([8]; at 0.000305 µM, OCI-C5x cells, with rucaparib 10 µM, 100% = cells with rucaparib alone) 117% | viability ([8]; at 0.000305 µM, OCI-C5x cells, without rucaparib) 112% | viability ([8]; at 0.000305 µM, OCI-P5x cells, with rucaparib 20 µM, 100% = cells with rucaparib alone) 108% | viability ([8]; at 0.000305 µM, OCI-P5x cells, without rucaparib) 109% | viability ([8]; at 0.00122 µM, OCI-C5x cells, with rucaparib 10 µM, 100% = cells with rucaparib alone) 120% | viability ([8]; at 0.00122 µM, OCI-C5x cells, without rucaparib) 120% | viability ([8]; at 0.00122 µM, OCI-P5x cells, without rucaparib) 109% | viability ([8]; at 0.00488 µM, OCI-C5x cells, with rucaparib 10 µM, 100% = cells with rucaparib alone) 120% | viability ([8]; at 0.00488 µM, OCI-C5x cells, without rucaparib) 116% | viability ([8]; at 0.00488 µM, OCI-P5x cells, without rucaparib) 113% | viability ([8]; at 0.0195 µM, OCI-C5x cells, with rucaparib 10 µM, 100% = cells with rucaparib alone) 111% | viability ([8]; at 0.0195 µM, OCI-C5x cells, without rucaparib) 114% | viability ([8]; at 0.0195 µM, OCI-P5x cells, without rucaparib) 108% | viability ([8]; at 0.0781 µM, OCI-C5x cells, without rucaparib) 116% | viability ([8]; at 0.313 µM, OCI-C5x cells, with rucaparib 10 µM, 100% = cells with rucaparib alone) 102% | viability ([8]; at 0.313 µM, OCI-C5x cells, without rucaparib) 103%
0.682: fold change [6, 10]
1980: cell count [6, 11]
-0.403: z-score [7, 14]
2430: cell count [6, 12]

CC(C)(O)c1coc(S(=O)(=O)NC(=O)Nc2c3c(cc4c2CCC4)CCC3)c1
inactive: outcome [1] | outcome [2] | outcome [3] | outcome [4]

O=C1CC(c2c[nH]c3ccc(F)cc23)C(=O)N1 (stereo not given)
inactive: outcome [1] | outcome [2] | outcome [3] | outcome [4]

Source: PubChem BioAssay
